# Measurements from PubChem BioAssay (NCATS).
# “And” between values parts separate entries of the source, which are not always exact repeats. Equal values may be shown once. Records with an inconclusive call do not appear. Entries that show only a call come without a potency. The source holds several records for some structures; these can differ, active in one and inactive in another. The source made the active and inactive calls. Unless noted, the call rests on the fitted dose curve; in most records, active means well fitted curve in the direction sought with a large enough effect; inconclusive means small, poorly fitted or top-dose-only effect, or another doubt; inactive means no such curve, though single readings can be large; an effect the other way counts as inactive or inconclusive.
# Key:
# Papain (Carica papaya) = Papain (Carica papaya) (UniProt P00784); experiment: Primary qHTS assay for inhibitors of the protease papain (AID 1645873);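 further: papain turnover of Z-FR-AMC read as the AMC fluorescence gain over 10 min; series mostly up to about 50 µM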
# [1] = Primary qHTS for inhibitors of nuclear receptor binding SET domain protein 2 (NSD2) in an isogenic RCH-ACV NSD2 p.E1099K mutant (9B) (AID 1645876); further: nearly all actives have a fitted effect of over 70% in size; further: potency means the concentration at half of the fitted maximal effect
# [2] = Primary qHTS for inhibitors of nuclear receptor binding SET domain protein 2 (NSD2) in an RCH-ACV wild type WT cells (2C) (AID 1645877); further: nearly all actives have a fitted effect of over 70% in size; further: potency means the concentration at half of the fitted maximal effect
# [3] = target: Cytochrome P450 2C9 (Homo sapiens) (UniProt P11712); experiment: Cytochrome P450 family 2 subfamily C member 9 (CYP2C9) small molecule antagonists: luciferase biochemical (cell-free) qHTS assay (AID 1645842; active means well fitted curve in the direction sought with a large enough effect in the repeat runs; an effect the other way counts as inactive or inconclusive; further: potency means the concentration at half of the fitted maximal effect; nearly all actives have a fitted effect of over 55% in size)
# Summary of the method: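 P450-Glo CYP2C9 system: proluciferin substrate with enzyme in mix containing 0.4% BSA, 10 min at room temperature, then NADPH regeneration solution added and incubated 1 h at 37C. Detection reagent stopped reaction; luminescence read after 20 min as RLU.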
# [4] = target: Catechol O-methyltransferase (Homo sapiens) (UniProt P21964); experiment: Confirmatory Screen for Target Class Profiling of Small Molecule Inhibitors of Methyltransferases (AID 1745852); conditions: MTase-Glo luminescence, SAH detection, recombinant enzyme; measured here: COMT max response; stronger effect = lower value
# [5] = target: N-terminal Xaa-Pro-Lys N-methyltransferase 1 (Homo sapiens) (UniProt Q9BV86); experiment: Confirmatory qHTS for Inhibitors of N-terminal methyltransferase 1 (NTMT1): MTaseGlo Assay (AID 1645874); further: nearly all actives have a fitted effect of over 65% in size; further: potency means the concentration at half of the fitted maximal effect
# Summary of the method: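 SPKRIA peptide at 1 uM was methylated by 125 nM NTMT1 using 100 uM SAM over 30 min at room temperature, following a 15 min compound preincubation. Product SAH was detected luminescently.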
# [6] = target: Rap guanine nucleotide exchange factor 3 (Homo sapiens) (UniProt O95398); experiment: Confirmatory qHTS for antagonist of cAMP-regulated guanine nucleotide exchange factor 3 (EPAC1) (AID 1645880); further: nearly all actives have a fitted effect of over 55% in size; further: potency means the concentration at half of the fitted maximal effect
# Summary of the method: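 Released BODIPY-GDP fluoresces less than Rap1-bound BODIPY-GDP; the signal is followed at 480/540 nm at 5-min intervals over 30 min, after 5 min at room temperature. Reactions contain 100 nM EPAC1, 250 nM RAP1B-BODIPY-GDP and 50 uM GDP; results are normalized to ATA and DMSO.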
# [7] = target: Rap guanine nucleotide exchange factor 3 (Homo sapiens) (UniProt O95398); experiment: Confirmatory qHTS for agonist of cAMP-regulated guanine nucleotide exchange factor 3 (EPAC1) (AID 1645881);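 further: EPAC1 catalysed release of BODIPY-GDP from Rap1B seen as fluorescence loss; nearly all actives have a fitted effect of over 75% in size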
# [8] = target: Rap guanine nucleotide exchange factor 4 (Homo sapiens) (UniProt Q8WZA2); experiment: Confirmatory qHTS for agonist of cAMP-regulated guanine nucleotide exchange factor 4 (EPAC2) (AID 1645884);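 further: nucleotide exchange releases bodipy-GDP from Rap1 and this lowers its fluorescence; nearly all actives have a fitted effect of over 65% in size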
# [9] = target: Rap guanine nucleotide exchange factor 4 (Homo sapiens) (UniProt Q8WZA2); experiment: Confirmatory qHTS for antagonist of cAMP-regulated guanine nucleotide exchange factor 4 (EPAC2) (AID 1645885); further: nearly all actives have a fitted effect of over 25% in size; further: potency means the concentration at half of the fitted maximal effect
# Sequence of Catechol O-methyltransferase (Homo sapiens) (P21964 whole entry, looked up): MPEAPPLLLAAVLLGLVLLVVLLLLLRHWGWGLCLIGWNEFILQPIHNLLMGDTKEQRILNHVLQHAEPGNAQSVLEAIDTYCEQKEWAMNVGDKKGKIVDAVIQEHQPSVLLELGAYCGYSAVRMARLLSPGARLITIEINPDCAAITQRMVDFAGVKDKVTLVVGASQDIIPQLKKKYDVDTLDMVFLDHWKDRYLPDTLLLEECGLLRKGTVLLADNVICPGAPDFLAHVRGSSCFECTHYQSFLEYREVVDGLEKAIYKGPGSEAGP
# Sequence of Rap guanine nucleotide exchange factor 4 (Homo sapiens) (Q8WZA2 whole entry, looked up): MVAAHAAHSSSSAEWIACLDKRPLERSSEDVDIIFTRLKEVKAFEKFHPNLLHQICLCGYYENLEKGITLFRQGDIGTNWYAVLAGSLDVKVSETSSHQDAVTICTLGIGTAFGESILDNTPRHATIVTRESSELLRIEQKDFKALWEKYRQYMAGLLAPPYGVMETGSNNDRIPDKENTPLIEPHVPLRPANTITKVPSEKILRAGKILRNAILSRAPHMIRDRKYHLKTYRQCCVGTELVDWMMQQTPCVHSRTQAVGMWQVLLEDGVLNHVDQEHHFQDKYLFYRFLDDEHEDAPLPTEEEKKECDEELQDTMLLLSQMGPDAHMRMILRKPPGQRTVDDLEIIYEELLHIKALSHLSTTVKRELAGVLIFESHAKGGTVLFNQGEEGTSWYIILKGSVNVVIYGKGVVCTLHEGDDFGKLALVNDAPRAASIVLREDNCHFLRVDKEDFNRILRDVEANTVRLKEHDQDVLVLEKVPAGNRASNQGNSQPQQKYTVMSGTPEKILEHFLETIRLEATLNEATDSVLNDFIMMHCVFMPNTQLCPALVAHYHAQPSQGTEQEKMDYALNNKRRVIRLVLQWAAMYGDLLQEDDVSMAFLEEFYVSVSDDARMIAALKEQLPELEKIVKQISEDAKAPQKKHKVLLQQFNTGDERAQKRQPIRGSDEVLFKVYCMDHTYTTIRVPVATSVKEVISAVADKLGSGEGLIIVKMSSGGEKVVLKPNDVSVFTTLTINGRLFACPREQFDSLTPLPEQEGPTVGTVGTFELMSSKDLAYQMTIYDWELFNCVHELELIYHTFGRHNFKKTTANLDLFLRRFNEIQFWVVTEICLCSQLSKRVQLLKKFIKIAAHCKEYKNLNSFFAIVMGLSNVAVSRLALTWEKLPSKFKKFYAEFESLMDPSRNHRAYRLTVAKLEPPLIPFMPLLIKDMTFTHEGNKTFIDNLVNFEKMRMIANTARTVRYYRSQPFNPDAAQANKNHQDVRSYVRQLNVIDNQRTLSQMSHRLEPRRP
# Sequence of Rap guanine nucleotide exchange factor 3 (Homo sapiens) (O95398 whole entry, looked up): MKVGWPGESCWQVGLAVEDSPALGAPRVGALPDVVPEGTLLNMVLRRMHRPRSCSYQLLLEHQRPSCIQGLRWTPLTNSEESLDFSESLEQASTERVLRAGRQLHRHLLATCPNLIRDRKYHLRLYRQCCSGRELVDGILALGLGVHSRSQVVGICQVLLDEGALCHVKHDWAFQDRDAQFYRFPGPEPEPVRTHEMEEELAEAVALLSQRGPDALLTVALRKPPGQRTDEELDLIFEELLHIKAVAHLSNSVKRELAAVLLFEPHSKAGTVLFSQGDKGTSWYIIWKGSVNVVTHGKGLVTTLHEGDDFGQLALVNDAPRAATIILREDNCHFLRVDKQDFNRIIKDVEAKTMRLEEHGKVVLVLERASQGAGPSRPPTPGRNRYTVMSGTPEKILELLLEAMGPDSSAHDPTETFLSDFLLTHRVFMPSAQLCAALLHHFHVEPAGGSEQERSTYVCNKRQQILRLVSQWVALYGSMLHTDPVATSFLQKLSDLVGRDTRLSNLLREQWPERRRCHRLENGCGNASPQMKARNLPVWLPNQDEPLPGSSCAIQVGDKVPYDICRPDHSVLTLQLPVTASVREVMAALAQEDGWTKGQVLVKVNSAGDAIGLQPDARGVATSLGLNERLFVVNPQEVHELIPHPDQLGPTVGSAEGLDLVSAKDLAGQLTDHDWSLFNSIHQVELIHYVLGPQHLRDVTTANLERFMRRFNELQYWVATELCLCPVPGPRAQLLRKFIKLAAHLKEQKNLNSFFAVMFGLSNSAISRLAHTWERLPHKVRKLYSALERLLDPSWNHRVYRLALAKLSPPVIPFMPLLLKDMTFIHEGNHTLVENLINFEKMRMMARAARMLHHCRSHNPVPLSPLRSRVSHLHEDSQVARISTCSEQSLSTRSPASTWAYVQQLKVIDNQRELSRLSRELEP
# Sequence of N-terminal Xaa-Pro-Lys N-methyltransferase 1 (Homo sapiens) (Q9BV86 whole entry, looked up): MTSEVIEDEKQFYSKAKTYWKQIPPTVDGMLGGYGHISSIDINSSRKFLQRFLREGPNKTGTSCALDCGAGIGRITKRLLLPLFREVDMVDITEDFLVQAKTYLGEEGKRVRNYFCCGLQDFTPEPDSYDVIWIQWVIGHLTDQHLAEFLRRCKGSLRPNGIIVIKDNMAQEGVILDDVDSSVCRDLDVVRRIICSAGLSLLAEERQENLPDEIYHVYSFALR
# Sequence of Papain (Carica papaya) (P00784 whole entry, looked up, the tested form may be a part): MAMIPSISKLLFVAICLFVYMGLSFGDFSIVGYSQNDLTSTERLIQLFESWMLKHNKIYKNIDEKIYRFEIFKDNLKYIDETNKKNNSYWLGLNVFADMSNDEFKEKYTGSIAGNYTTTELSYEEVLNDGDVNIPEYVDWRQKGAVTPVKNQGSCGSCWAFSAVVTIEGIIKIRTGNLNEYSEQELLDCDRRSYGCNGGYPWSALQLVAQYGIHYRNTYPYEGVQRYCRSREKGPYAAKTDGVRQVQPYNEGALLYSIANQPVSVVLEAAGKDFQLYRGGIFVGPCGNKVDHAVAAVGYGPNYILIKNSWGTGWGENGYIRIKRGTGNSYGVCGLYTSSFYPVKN
# Sequence of Cytochrome P450 2C9 (Homo sapiens) (P11712 whole entry, looked up): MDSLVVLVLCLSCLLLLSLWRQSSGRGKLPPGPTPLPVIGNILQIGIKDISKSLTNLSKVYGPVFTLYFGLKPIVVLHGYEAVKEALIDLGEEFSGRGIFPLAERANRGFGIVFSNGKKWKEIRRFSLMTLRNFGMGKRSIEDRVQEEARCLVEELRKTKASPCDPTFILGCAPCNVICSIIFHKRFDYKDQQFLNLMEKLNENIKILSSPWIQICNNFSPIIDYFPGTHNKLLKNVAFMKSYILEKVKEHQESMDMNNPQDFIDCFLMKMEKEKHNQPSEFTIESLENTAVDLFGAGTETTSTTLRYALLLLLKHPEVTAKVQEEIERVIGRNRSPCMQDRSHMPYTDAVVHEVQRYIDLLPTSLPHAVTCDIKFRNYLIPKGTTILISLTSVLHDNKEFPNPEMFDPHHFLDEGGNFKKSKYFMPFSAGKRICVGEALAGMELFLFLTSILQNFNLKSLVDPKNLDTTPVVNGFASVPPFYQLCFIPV
smiles,measurement,setting,value
NS(=O)(=O)c1cc2c(cc1Cl)NC=NS2(=O)=O,Potency,Papain (Carica papaya),inactive
same,Potency,[1],inactive
same,Potency,[2],inactive
Cc1cn[nH]c1,Potency,Papain (Carica papaya),inactive
same,Potency,[1],inactive
same,Potency,[2],inactive
CNCc1ccc(-c2[nH]c3cc(F)cc4c3c2CCNC4=O)cc1,Potency,[3],6010 nM (active)
same,Potency,[1],16.3 µM (active) and 11.8 µM (active)
same,Potency,[2],7.28 µM (active) and 7.42 µM (active)
same,activity,[4],-6.4%
Nc1ncnc2nc(-c3ccc(N4CCOCC4)nc3)cc(-c3cccc(Br)c3)c12,Potency,[5],515 nM (active)
OCCn1cc(-c2cnc3nnn(Cc4ccc5ncccc5c4)c3n2)cn1,Potency,[5],inactive
CCOC(=O)N1CCC(=C2c3ccc(Cl)cc3CCc3cccnc32)CC1,Potency,[6],inactive
same,outcome,[7],inactive
CN1CCN(CCCN2c3ccccc3Sc3ccc(C(F)(F)F)cc32)CC1,outcome,[7],inactive
same,outcome,[8],inactive
same,Potency,[9],24.8 µM (active) and 44.1 µM (active)
O=C(O)[C@@H](c1ccc(OCc2ccc3ccccc3n2)cc1)C1CCCC1,Potency,[1],inactive
same,Potency,[2],inactive
N#CC[C@H](C1CCCC1)n1cc(-c2ncnc3[nH]ccc23)cn1,Potency,[1],16.3 µM (active) and 9.34 µM (active)
same,Potency,[2],18.3 µM (active) and 9.34 µM (active)
Cc1cc(Nc2nc(N[C@@H](C)c3ncc(F)cn3)ncc2Cl)n[nH]1,Potency,[1],2.05 µM (active) and 2.95 µM (active)
same,Potency,[2],2.05 µM (active) and 3.72 µM (active)
CCCn1c(=O)c2[nH]c(C34CC5CC3C[C@@H](C5)C4)nc2n(CCC)c1=O,Potency,[1],inactive
same,Potency,[2],inactive
Cc1csc(NC(=O)c2sc3nc4c(c(C(F)(F)F)c3c2N)CCC4)n1,Potency,[2],inactive
COc1ccc2c3n(c(=NC(=O)c4cccnc4)nc2c1OC)CCN3,Potency,[1],0.166 µM (active)
same,Potency,[2],0.186 µM (active)
Nc1nccc(-c2ccc3noc(-c4ccc(Cl)cc4)c3c2)n1,Potency,[1],inactive
same,activity,[4],-4.29%
Nc1nc2[nH]cc(CCc3ccc(C(=O)N[C@@H](CCC(=O)O)C(=O)O)cc3)c2c(=O)[nH]1,Potency,[1],0.296 µM (active)
same,Potency,[2],0.296 µM (active)
COc1ccc(CC2=NN3C([C@@H](CCc4ccccc4)[C@@H](C)O)=NC(C)C3C(=O)N2)cc1OC (some centres undefined),Potency,[2],inactive
CN[C@@H](C)C(=O)N[C@H]1CCCC[C@H]2CC[C@@H](C(=O)N[C@@H](c3ccccc3)c3cn(CCCCc4ccc(CCCCn5cc([C@@H](NC(=O)[C@@H]6CC[C@@H]7CCCC[C@H](NC(=O)[C@H](C)NC)C(=O)N76)c6ccccc6)nn5)cc4)nn3)N2C1=O,Potency,[2],inactive
CCn1c(-c2nonc2N)nc2c(C#CC(C)(C)O)ncc(OC[C@H]3CCCNC3)c21,Potency,[1],1.32 µM (active)
same,Potency,[2],1.18 µM (active)
Cc1cnc(Nc2ccc(OCCN3CCCC3)cc2)nc1Nc1cccc(S(=O)(=O)NC(C)(C)C)c1,Potency,[1],1.83 µM (active) and 2.35 µM (active)
same,Potency,[2],1.83 µM (active) and 1.86 µM (active)
same,activity,[4],-12.3%
CN(C)c1ccc(C2Nc3ccc4ccccc4c3C3=C2C(=O)CC(C)(C)C3)cc1Br (centres undefined),Potency,[1],inactive
same,Potency,[2],inactive
OC[C@H](Cc1ccccc1)Nc1nc(Oc2ccc3c(c2)CCC3)nc2c1ncn2Cc1ccc(-c2ccccc2)cc1,activity,[4],-10.9%
Nc1nc2ccc(OC(F)(F)F)cc2s1,Potency,[1],23.5 µM (active)
same,Potency,[2],20.9 µM (active)
same,Potency,[6],inactive
same,outcome,[7],inactive
same,outcome,[8],inactive
CCN(CC)CCCC(C)Nc1ccnc2cc(Cl)ccc12 (centres undefined),Potency,[1],inactive
same,Potency,[2],inactive
same,activity,[4],-0.478%
Cc1c(CCOc2ccc(C(=O)O)cc2)c2cc(Cl)ccc2n1C(c1ccccc1)c1ccccc1,Potency,[1],inactive
same,Potency,[2],inactive
CCC(=O)N[C@H]1CC[C@H](C(=O)N(C)c2ccc(-c3nc4ccccc4o3)cc2)C1,Potency,[2],18.6 µM (active)
CO[C@@H]1[C@H](N(C)C(=O)c2ccccc2)C[C@H]2O[C@]1(C)n1c3ccccc3c3c4c(c5c6ccccc6n2c5c31)C(=O)NC4,Potency,[1],1.3 µM (active) and 1.05 µM (active)
same,Potency,[2],1.3 µM (active) and 525 nM (active)
CN(C)c1ccc(Nc2nc(N)n(C(=O)c3c(F)cccc3F)n2)cc1,Potency,[1],1.48 µM (active)
same,Potency,[2],0.833 µM (active)
COc1cc(F)c(F)c(Nc2ccc(I)cc2F)c1NS(=O)(=O)C1(C[C@H](O)CO)CC1,Potency,[1],18.3 µM (active) and 20.9 µM (active)
same,Potency,[2],25.8 µM (active) and 20.9 µM (active)
CCN(c1ccccc1)c1cc(NC)[n+](C)c(C)n1,Potency,[1],inactive
same,Potency,[2],inactive
Cc1cc(SCc2sc(-c3ccc(C(F)(F)F)cc3)nc2C)ccc1OCC(=O)O,Potency,[1],inactive
same,Potency,[2],inactive
COc1c(Cl)cc2c([nH]c3cnccc32)c1NC(=O)c1cccnc1C,Potency,[1],9.34 µM (active)
same,Potency,[2],9.34 µM (active)
CCCS(=O)(=O)Nc1ccc(F)c(C(=O)c2c[nH]c3ncc(-c4ccc(Cl)cc4)cc23)c1F,Potency,[1],18.4 µM (active) and inactive
same,Potency,[2],16.4 µM (active) and inactive
same,activity,[4],-8.94%
CCCCCCCc1ccc(CCc2cccc(O)c2C(=O)O)cc1,Potency,[2],inactive
same,activity,[4],-2.12%
CCn1c(-c2nonc2N)nc2cnc(Oc3cccc(NC(=O)c4ccc(OCCN5CCOCC5)cc4)c3)cc21,Potency,[1],3.26 µM (active) and 662 nM (active)
same,Potency,[2],326 nM (active) and 417 nM (active)
CC(C)(Sc1ccc(CCN(CCCCC2CCCCC2)C(=O)NC2CCCCC2)cc1)C(=O)O,Potency,[1],inactive
same,Potency,[2],inactive
same,Potency,[6],28 µM (active) and 42.6 µM (active)
same,outcome,[7],inactive
same,outcome,[8],inactive
same,Potency,[9],44.1 µM (active) and inactive and 39.3 µM (active)
same,activity,[4],-3.21%
COc1ccc(-c2ccc3c(N4CCOCC4)nc(N4C[C@@H](C)O[C@@H](C)C4)nc3n2)cc1CO,Potency,[1],0.662 µM (active)
same,Potency,[2],inactive
NC[C@H](O)c1ccc(O)c(O)c1,Potency,[1],inactive
same,Potency,[2],inactive
same,activity,[4],45.4%
CCc1ccc(CCOc2ccc(CC3SC(=O)NC3=O)cc2)nc1 (centres undefined),Potency,[1],inactive
same,Potency,[2],inactive
CC1(C)CNc2cc(NC(=O)c3cccnc3NCc3ccncc3)ccc21,Potency,[1],inactive
same,Potency,[2],inactive
NC(=O)C1CCCc2c1[nH]c1ccc(Cl)cc21 (centres undefined),Potency,[1],inactive
same,Potency,[2],inactive
N#Cc1ccc(C(c2ccc(C#N)cc2)n2cncn2)cc1,Potency,[1],inactive
same,Potency,[2],inactive
CCc1cc(Nc2nccc(-c3c(-c4ccc(OC)c(C(=O)Nc5c(F)cccc5F)c4)nc4ccccn34)n2)c(OC)cc1N1CCC(N2CCN(S(C)(=O)=O)CC2)CC1,Potency,[2],inactive and 5.9 µM (active)
CC(c1cc2ccccc2s1)N(O)C(N)=O (centres undefined),Potency,[1],inactive
same,Potency,[2],inactive
CS(=O)(=O)Oc1ccc2c(NC(N)=O)c(C(=O)c3ccc(Cl)cc3Cl)oc2c1,Potency,[1],inactive
same,Potency,[2],inactive
O=C(C1CC1)N1CC[C@@H](Cn2c(-c3ccc(-c4ccc5occc5c4)cc3)nc3cnccc32)C1,Potency,[1],18.6 µM (active)
same,Potency,[2],16.6 µM (active)
